Data published in PMC5540273 (PLoS ONE, 2017).

test system: CSNK1A1L; details: concentration: 1 μM, replicates: in singlicate; n = 1
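Also: KINOMEscan kinase panel screen.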

Structure (SMILES)	%Inh [%]
Oc1cc(Nc2ccnc3cc(I)ccc23)ccc1F [GW552771]	16
CC(C)c1nc(-c2cccc(NS(=O)(=O)c3c(F)cccc3F)c2F)c(-c2ccnc(Nc3ccc(N4CCOCC4)nc3)n2)s1 [GSK2008607]	0
CCn1c(-c2nonc2N)nc2c(C#CC(C)(C)O)nc(OC[C@H](N)c3ccccc3)cc21 [GSK943949]	0
CC(C)(C)c1ccc2nccc(Nc3cccc(O)c3)c2c1 [GW856795]	0

test system: CSNK1A1; details: concentration: 1 μM, replicates: in singlicate; n = 1

Structure (SMILES)	%Inh [%]
CN1CCN(CCCNc2nccc(-c3c(-c4ccc(F)cc4)nn4cc(C(F)(F)F)ccc34)n2)CC1 [GW621581]	83
C[C@@H]1CC[C@@H](C(=O)Nc2ccccc2)CN1c1cc(-c2ccc3c(N)n[nH]c3c2)nc(N)n1 [GSK2286062]	0
Cl.Cl.NCC(NCc1ccc(-c2ccnc3[nH]ccc23)s1)c1ccccc1 (centres unmarked) [GSK1321565]	10
Nc1n[nH]c2cnc(-c3ccccc3)cc12 [SB-642124]	0
COc1cccc(NC(=O)NC2CCN(c3ccnc(Nc4cc(OC)c(OC)c(OC)c4)n3)C2)c1 (centres unmarked) [GSK1379763]	0
COc1cccc(C(=O)Nc2cccc(Oc3ccc4nc(NC(=O)C5CC5)cn4n3)c2)c1	29
c1ccc(-c2n[nH]cc2Nc2ccnc3ccccc23)nc1 [GW694077]	40
O=C(Nc1cccc(-c2nn3ccccc3c2-c2ccnc(Nc3cccc(C(F)(F)F)c3)n2)c1)c1c(F)cccc1F [GSK292658]	16
CSc1cccc2c(-c3ccncn3)c(-c3ccc(F)cc3)nn12 [GW514786]	61
COc1ccc(CNC(=O)NC2CCN(c3ccnc(Nc4ccc(F)cc4)n3)CC2)cc1 [GSK1379788]	0
COCCOCCOc1cc2ncc3c4ccc(C#N)cc4[nH]c3c2cc1OC	5
FC(F)(F)c1ccc(/C=C/c2cncnc2Nc2ccc3[nH]c(Cc4ccccc4)nc3c2)cc1 [GW709199]	33
COc1cc(Nc2nccc(N3CCC(NC(=O)Nc4cccc(C(C)=O)c4)C3)n2)cc(OC)c1OC (centres unmarked) [GSK1379753]	0
O=C(O)C(F)(F)F.O=C(O)C(F)(F)F.O=c1[nH]ccc2nc(N[C@@H]3CCCNC3)nc(Nc3ccc(S(=O)(=O)N4CCOCC4)cc3)c12 [GSK2177277]	99.9
Cc1ccc(C(=O)N2CC[C@@H](O)C2)cc1-n1c(C)cc(OCc2ccc(F)cc2F)c(Br)c1=O	0
Cl.c1ccc(-c2ccc3c(Nc4ccc5[nH]ccc5c4)ccnc3c2)nc1 [GW440138]	0
CCCCc1nn2ncccc2c1-c1ccnc(Nc2ccc(N3CCN(C)CC3)cc2)n1 [GW684941]	93.1
COc1ccc(Nc2nccc(NCCNC(=O)c3cc4ccccc4s3)n2)cc1 [GSK1379896]	0
COc1ccc(Nc2nccc(N3CCC(NC(=O)Nc4cccc(OC)c4)C3)n2)cc1 (centres unmarked) [GSK1379742]	0

Structure (SMILES)	%Inh [%]
O=C(Nc1ccccc1F)NC1CCN(c2ccnc(Nc3ccc(F)cc3)n2)CC1 [GSK1379800]	0
Cn1cc(-c2ccc3c(c2)CCN3C(=O)Cc2cccc(F)c2)c2c(N)ncnc21 [GSK2603358]	0
CCc1ccc(-c2ccc3c(c2)-c2c(cnn2C)S(=O)(=O)N3C)cc1	0
COc1cc(Nc2nccc(-c3c(-c4cccc(NC(=O)c5c(F)cccc5F)c4)nn4ccccc34)n2)cc(OC)c1OC [GSK323521]	27
O=C(Nc1cccc(Oc2ccc3nc(NC(=O)C4CC4)cn3n2)c1)c1ccccc1C(F)(F)F	24
O=c1[nH]cc(-c2ccc(N3CCOCC3)cc2)c2sc(-c3cn[nH]c3)cc12 [GSK2276055]	73
Cc1cccc(Nc2nc(N[C@H]3CCNC3)ncc2C(N)=O)c1.Cl [GSK2197149]	75
Nc1ncc(-c2cccnc2)c2scc(-c3ccc4c(c3)CCN4C(=O)Cc3ccccc3)c12 [GSK683281]	4
Cl.Cl.NCC(C(=O)Nc1cc(Br)c(-c2ccnc3[nH]ccc23)s1)c1ccccc1 (centres unmarked) [GSK1269851]	0
Fc1ccc(-c2ncn(C3CCNCC3)c2-c2ccnc(Oc3ccc(-c4ccccc4)cc3)n2)cc1 [SB-245391]	93.9
Cl.c1ccc(-c2ccc3c(Nc4ccc5[nH]ncc5c4)ccnc3c2)nc1 [GW440137]	0
Cl.NC(=O)c1cccc(Nc2nccc(Nc3ccc(Oc4c(Cl)cccc4Cl)c(Cl)c3)n2)c1 [GW659009]	13
O=C(Nc1cccc(-c2nn3ncccc3c2-c2ccnc(Nc3ccccc3)n2)c1)c1c(F)cccc1F [GSK198271]	0
COC(=O)Nc1nc2ccc(Oc3ccc(NC(=O)Nc4cc(C(F)(F)F)ccc4F)cc3)cc2n1C.Cl [GW692089]	0
Oc1cc(Nc2ccnc3cc(I)ccc23)ccc1F [GW552771]	0
CC(C)c1nc(-c2cccc(NS(=O)(=O)c3c(F)cccc3F)c2F)c(-c2ccnc(Nc3ccc(N4CCOCC4)nc3)n2)s1 [GSK2008607]	0
CCn1c(-c2nonc2N)nc2c(C#CC(C)(C)O)nc(OC[C@H](N)c3ccccc3)cc21 [GSK943949]	7
CC(C)(C)c1ccc2nccc(Nc3cccc(O)c3)c2c1 [GW856795]	26
